# About 79,000 compounds went through this panel and 15% of them were active in at least one assay; those are over-represented in the sample as a whole. Values without a mark were called inactive. The source made the active and inactive calls. Rule as the data show it: active = growth inhibition above about 70%; inactive = the rest.
# Legend:
# [1] = NCI Yeast Anticancer Drug Screen. Data for the rad52 strain (AID 147);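 also: 0% = growth of vehicle-treated control cultures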; conditions: S. cerevisiae rad52 mutant growth inhibition, hits give high values
# Procedure, shortened: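 DNA repair-defective yeast; compound exposure; growth scored against vehicle controls.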
# [2] = NCI Yeast Anticancer Drug Screen. Data for the wt1 strain (AID 149);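 also: 0% = growth of vehicle-treated wt1 cultures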; conditions: S. cerevisiae wt1 strain (SPY 50644) growth inhibition, hits give high values
# Procedure, shortened: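 Vehicle-normalised growth inhibition; strain wt1; compound exposure.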
# [3] = NCI Yeast Anticancer Drug Screen. Data for the rad50EPP+ strain (AID 151);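 also: 0% = growth of vehicle-treated control cultures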; conditions: S. cerevisiae rad50 mutant strain, hits give high values
# Procedure, shortened: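 rad50EPP+ yeast treated with test compounds. Readout: growth vs vehicle control.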
# [4] = NCI Yeast Anticancer Drug Screen. Data for the mgt1 strain (AID 153); conditions: S. cerevisiae mgt1 mutant growth inhibition, hits give high values
# Procedure, shortened: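 Growth inhibition relative to vehicle controls was scored for the mgt1 yeast strain after compound exposure.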
# [5] = NCI Yeast Anticancer Drug Screen. Data for the rad50 strain (AID 155);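 also: 0% = growth of vehicle-only cultures of the same strain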; conditions: S. cerevisiae rad50 strain growth inhibition, hits give high values
# Procedure, shortened: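 A DNA repair-deficient yeast mutant serves as the test organism; compound-induced growth inhibition is calculated against vehicle-treated cells.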
# [6] = NCI Yeast Anticancer Drug Screen. Data for the mec2-1 strain (AID 157); conditions: S. cerevisiae mec2-1 strain, hits give high values
# Procedure, shortened: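 Growth inhibition is read against vehicle-treated controls after compound exposure of the mec2-1 yeast strain, which is defective in DNA damage repair or cell cycle control.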
# [7] = NCI Yeast Anticancer Drug Screen. Data for the rad14 strain (AID 159);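 also: 0% = growth of vehicle-treated control cultures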; conditions: S. cerevisiae rad14 strain growth inhibition, hits give high values
# Procedure, shortened: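 Vehicle-treated cultures served as the baseline for growth inhibition of a DNA repair-mutant yeast strain exposed to each compound.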
# [8] = NCI Yeast Anticancer Drug Screen. Data for the sgs1 mgt1 strain (AID 161);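 also: 0% = growth of cultures given vehicle only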; conditions: S. cerevisiae sgs1 mgt1 strain, hits give high values
# Procedure, shortened: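 Yeast cells carrying a defined DNA-repair defect were exposed to test compounds. Growth inhibition was measured relative to vehicle-treated controls.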
# [9] = NCI Yeast Anticancer Drug Screen. Data for the CLN2oe strain (AID 163);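 also: 0% = growth of vehicle-only control cultures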; conditions: S. cerevisiae CLN2oe strain, hits give high values
# Procedure, shortened: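 Compound-treated yeast; growth vs vehicle ctrl = % inhibition. Genetically altered strain (cell-cycle control).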
# [10] = NCI Yeast Anticancer Drug Screen. Data for the cln2 rad14 strain (AID 165);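 also: 0% = growth equal to vehicle treated cultures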; conditions: S. cerevisiae cln2 rad14 strain, hits give high values
# Procedure, shortened: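 Growth inhibition, relative to vehicle-treated controls, is the read-out. The test organism is a yeast strain with defined genetic alterations, cln2 rad14.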
# [11] = NCI Yeast Anticancer Drug Screen. Data for the bub3 strain (AID 167); conditions: S. cerevisiae bub3 mutant strain, hits give high values
# Procedure, shortened: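 Inhibition values come from growth of compound-treated mutant yeast normalised to vehicle-treated controls.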
# [12] = NCI Yeast Anticancer Drug Screen. Data for the wt2 strain (AID 169);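 also: 0% = growth of vehicle-treated yeast cultures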; conditions: S. cerevisiae wt2 strain growth inhibition, hits give high values
# Procedure, shortened: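 Compound exposure of yeast; growth compared with vehicle controls; inhibition reported.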
# [13] = NCI Yeast Anticancer Drug Screen. Data for the sgs1 strain (AID 173);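 also: 0% = growth of vehicle-only control cultures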; conditions: S. cerevisiae sgs1 mutant, hits give high values
# Procedure, shortened: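 Compounds applied to genetically altered yeast; growth compared with vehicle-treated cultures to give % inhibition.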
# [14] = NCI Yeast Anticancer Drug Screen. Data for the mlh1 rad18 strain (AID 175); conditions: S. cerevisiae mlh1 rad18 strain growth inhibition, hits give high values
# Procedure, shortened: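 Cells of a genetically altered yeast strain, deficient in DNA damage repair, were treated with compound. Their growth was then compared with that of vehicle-treated cultures to give inhibition.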
# [15] = NCI Yeast Anticancer Drug Screen. Data for the rad18 strain (AID 177); conditions: S. cerevisiae rad18 mutant growth inhibition, hits give high values
# Procedure, shortened: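 Compounds are applied to a repair-deficient yeast strain, and growth is compared with that of vehicle-treated cultures to give percent inhibition.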
# [16] = at 5.0 µM (retest, dose inferred, filed as 0.5)
# [17] = at 50.0 µM (retest, dose inferred, filed as 5.0)
smiles,measurement,setting,value
CC1(C)C(=O)OC(n2cc(F)c(=O)[nH]c2=O)C1=O (stereo not drawn),growth inhibition,[1]; at 1.2 µM,-32%
same,growth inhibition,[1]; at 3.7 µM,-22%
same,growth inhibition,[1]; at 11.0 µM,-27%
same,growth inhibition,[1]; at 33.0 µM,-8%
same,growth inhibition,[1]; at 100.0 µM,26%
same,growth inhibition,[2]; at 1.2 µM,-39%
same,growth inhibition,[2]; at 3.7 µM,-43%
same,growth inhibition,[2]; at 11.0 µM,-18%
same,growth inhibition,[2]; at 33.0 µM,-36%
same,growth inhibition,[2]; at 100.0 µM,1%
same,growth inhibition,[3]; at 1.2 µM,-30%
same,growth inhibition,[3]; at 3.7 µM,-29%
same,growth inhibition,[3]; at 11.0 µM,-7%
same,growth inhibition,[3]; at 33.0 µM,21%
same,growth inhibition,[3]; at 100.0 µM,56%
same,growth inhibition,[4]; at 1.2 µM,19%
same,growth inhibition,[4]; at 3.7 µM,32%
same,growth inhibition,[4]; at 11.0 µM,34%
same,growth inhibition,[4]; at 33.0 µM,49%
same,growth inhibition,[4]; at 100.0 µM,67%
same,growth inhibition,[5]; at 1.2 µM,-11%
same,growth inhibition,[5]; at 3.7 µM,-10%
same,growth inhibition,[5]; [16],25%
same,growth inhibition,[5]; at 11.0 µM,3%
same,growth inhibition,[5]; at 33.0 µM,17%
same,growth inhibition,[5]; [17],74% (active)
same,growth inhibition,[5]; at 50.0 µM,6.6%
same,growth inhibition,[5]; at 100.0 µM,37%
same,growth inhibition,[6]; at 1.2 µM,-31%
same,growth inhibition,[6]; at 3.7 µM,-5%
same,growth inhibition,[6]; [16],1%
same,growth inhibition,[6]; at 11.0 µM,-11%
same,growth inhibition,[6]; at 33.0 µM,9%
same,growth inhibition,[6]; [17],34%
same,growth inhibition,[6]; at 50.0 µM,2.95%
same,growth inhibition,[6]; at 100.0 µM,60%
same,growth inhibition,[7]; at 1.2 µM,-36%
same,growth inhibition,[7]; at 3.7 µM,-37%
same,growth inhibition,[7]; at 11.0 µM,-18%
same,growth inhibition,[7]; at 33.0 µM,-15%
same,growth inhibition,[7]; at 100.0 µM,-8%
same,growth inhibition,[8]; [16],36%
same,growth inhibition,[8]; [17],80% (active)
same,growth inhibition,[8]; at 50.0 µM,30%
same,growth inhibition,[9]; at 1.2 µM,12%
same,growth inhibition,[9]; at 3.7 µM,13%
same,growth inhibition,[9]; at 11.0 µM,-1%
same,growth inhibition,[9]; at 33.0 µM,30%
same,growth inhibition,[9]; at 100.0 µM,-1%
same,growth inhibition,[10]; [16],27%
same,growth inhibition,[10]; [17],45%
same,growth inhibition,[10]; at 50.0 µM,56.8%
same,growth inhibition,[11]; at 1.2 µM,19%
same,growth inhibition,[11]; at 3.7 µM,21%
same,growth inhibition,[11]; [16],45%
same,growth inhibition,[11]; at 11.0 µM,19%
same,growth inhibition,[11]; at 33.0 µM,37%
same,growth inhibition,[11]; [17],62%
same,growth inhibition,[11]; at 50.0 µM,27.1%
same,growth inhibition,[11]; at 100.0 µM,39%
same,growth inhibition,[12]; at 1.2 µM,5%
same,growth inhibition,[12]; at 3.7 µM,20%
same,growth inhibition,[12]; at 11.0 µM,17%
same,growth inhibition,[12]; at 33.0 µM,43%
same,growth inhibition,[12]; at 100.0 µM,51%
same,growth inhibition,[13]; at 1.2 µM,-17%
same,growth inhibition,[13]; at 3.7 µM,-13%
same,growth inhibition,[13]; at 11.0 µM,-2%
same,growth inhibition,[13]; at 33.0 µM,45%
same,growth inhibition,[13]; at 100.0 µM,67%
same,growth inhibition,[14]; [16],13%
same,growth inhibition,[14]; [17],48%
same,growth inhibition,[14]; at 50.0 µM,15.7%
same,growth inhibition,[15]; at 1.2 µM,4%
same,growth inhibition,[15]; at 3.7 µM,8%
same,growth inhibition,[15]; at 11.0 µM,8%
same,growth inhibition,[15]; at 33.0 µM,21%
same,growth inhibition,[15]; at 100.0 µM,28%
O=C([O][Sn]([O]C(=O)c1ccccc1)([c]1ccccc1)[c]1ccccc1)c1ccccc1,growth inhibition,[1]; at 1.2 µM,23%
same,growth inhibition,[1]; at 3.7 µM,21%
same,growth inhibition,[1]; at 11.0 µM,22%
same,growth inhibition,[1]; at 33.0 µM,46%
same,growth inhibition,[1]; at 100.0 µM,81% (active)
same,growth inhibition,[2]; at 1.2 µM,0%
same,growth inhibition,[2]; at 3.7 µM,4%
same,growth inhibition,[2]; at 11.0 µM,-4%
same,growth inhibition,[2]; at 33.0 µM,9%
same,growth inhibition,[2]; at 100.0 µM,78% (active)
same,growth inhibition,[3]; at 1.2 µM,30%
same,growth inhibition,[3]; at 3.7 µM,18%
same,growth inhibition,[3]; at 11.0 µM,24%
same,growth inhibition,[3]; at 33.0 µM,21%
same,growth inhibition,[3]; at 100.0 µM,18%
same,growth inhibition,[4]; at 1.2 µM,1%
same,growth inhibition,[4]; at 3.7 µM,14%
same,growth inhibition,[4]; at 11.0 µM,20%
same,growth inhibition,[4]; at 33.0 µM,43%
same,growth inhibition,[4]; at 100.0 µM,86% (active)
same,growth inhibition,[5]; at 1.2 µM,20%
same,growth inhibition,[5]; at 3.7 µM,30%
same,growth inhibition,[5]; [16],4%
same,growth inhibition,[5]; at 11.0 µM,27%
same,growth inhibition,[5]; at 33.0 µM,40%
same,growth inhibition,[5]; [17],26%
same,growth inhibition,[5]; at 50.0 µM,68.5%
same,growth inhibition,[5]; at 100.0 µM,88% (active)
same,growth inhibition,[6]; at 1.2 µM,21%
same,growth inhibition,[6]; at 3.7 µM,16%
same,growth inhibition,[6]; [16],12%
same,growth inhibition,[6]; at 11.0 µM,16%
same,growth inhibition,[6]; at 33.0 µM,37%
same,growth inhibition,[6]; [17],52%
same,growth inhibition,[6]; at 50.0 µM,76.8% (active)
same,growth inhibition,[6]; at 100.0 µM,87% (active)
same,growth inhibition,[7]; at 1.2 µM,32%
same,growth inhibition,[7]; at 3.7 µM,23%
same,growth inhibition,[7]; at 11.0 µM,30%
same,growth inhibition,[7]; at 33.0 µM,35%
same,growth inhibition,[7]; at 100.0 µM,82% (active)
same,growth inhibition,[8]; [16],-11%
same,growth inhibition,[8]; [17],73% (active)
same,growth inhibition,[8]; at 50.0 µM,56.4%
same,growth inhibition,[9]; at 1.2 µM,15%
same,growth inhibition,[9]; at 3.7 µM,16%
same,growth inhibition,[9]; at 11.0 µM,10%
same,growth inhibition,[9]; at 33.0 µM,23%
same,growth inhibition,[9]; at 100.0 µM,57%
same,growth inhibition,[10]; [16],-1%
same,growth inhibition,[10]; [17],77% (active)
same,growth inhibition,[10]; at 50.0 µM,60%
same,growth inhibition,[11]; at 1.2 µM,8%
same,growth inhibition,[11]; at 3.7 µM,2%
same,growth inhibition,[11]; [16],-14%
same,growth inhibition,[11]; at 11.0 µM,10%
same,growth inhibition,[11]; at 33.0 µM,30%
same,growth inhibition,[11]; [17],87% (active)
same,growth inhibition,[11]; at 50.0 µM,58.5%
same,growth inhibition,[11]; at 100.0 µM,83% (active)
